Measurements taken from the supplement of paper PMC9694430.

How the values were obtained:
Assay in all cases: thermal shift delta Tm vs DMSO control; higher = stronger stabilization (binding)
Details in all cases: 12.5 µM; protein concentration 2 µM
LOC_OS01G01410-cb001 = tested on: LOC_OS01G01410-cb001
Procedure, shortened: (§1)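 Rice kinase domain constructs were expressed in E. coli, purified, and tested by differential scanning fluorimetry with compound added in DMSO. Each well of a 96-well plate held 19.5 μl of 2 μM kinase in 100 mM potassium phosphate pH 7.5, 150 mM NaCl, 10% glycerol and 5 × SYPRO Orange, and fluorescence was read from 25°C to 95°C at 0.05°C/s. The melting temperature shift is the mean of triplicates, taken against protein with DMSO alone after Boltzmann fitting.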

LOC_OS01G02750-cb003 = tested on: LOC_OS01G02750-cb003
Procedure, shortened: as §1

LOC_OS01G10900-cb004 = tested on: LOC_OS01G10900-cb004
Procedure, shortened: as §1

LOC_OS01G13800-cb001 = tested on: LOC_OS01G13800-cb001
Procedure, shortened: as §1

LOC_OS01G14860-cb001 = tested on: LOC_OS01G14860-cb001
Procedure, shortened: as §1

LOC_OS01G21960-cb002 = tested on: LOC_OS01G21960-cb002
Procedure, shortened: as §1

LOC_OS01G39600-cb002 = tested on: LOC_OS01G39600-cb002
Procedure, shortened: as §1

LOC_OS01G48390-cb002 = tested on: LOC_OS01G48390-cb002
Procedure, shortened: as §1

LOC_OS01G51400-cb002 = tested on: LOC_OS01G51400-cb002
Procedure, shortened: as §1

LOC_OS01G52050-cb004 = tested on: T1, LOC_OS01G52050-cb004
T1 sequence (whole entry): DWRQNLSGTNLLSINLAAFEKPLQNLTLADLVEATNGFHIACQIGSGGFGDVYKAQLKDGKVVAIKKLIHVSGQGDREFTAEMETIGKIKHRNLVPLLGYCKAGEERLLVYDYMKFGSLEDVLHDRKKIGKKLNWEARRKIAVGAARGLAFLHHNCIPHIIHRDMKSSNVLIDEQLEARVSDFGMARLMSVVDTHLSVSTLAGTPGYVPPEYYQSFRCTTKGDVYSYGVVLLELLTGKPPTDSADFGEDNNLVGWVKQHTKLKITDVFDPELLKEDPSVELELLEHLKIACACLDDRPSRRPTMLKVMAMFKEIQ
Procedure, shortened: as §1

| SMILES | thermal shift delta Tm (LOC_OS01G01410-cb001) | thermal shift delta Tm (LOC_OS01G02750-cb003) | thermal shift delta Tm (LOC_OS01G10900-cb004) | thermal shift delta Tm (LOC_OS01G13800-cb001) | thermal shift delta Tm (LOC_OS01G14860-cb001) | thermal shift delta Tm (LOC_OS01G21960-cb002) | thermal shift delta Tm (LOC_OS01G39600-cb002) | thermal shift delta Tm (LOC_OS01G48390-cb002) | thermal shift delta Tm (LOC_OS01G51400-cb002) | thermal shift delta Tm (LOC_OS01G52050-cb004) |
| --- | --- | --- | --- | --- | --- | --- | --- | --- | --- | --- |
| CCC[C@H](NC(=O)/C(C#N)=C/c1cccc(Br)n1)c1ccccc1 [Degrasyn (WP1130)] | -2.54 °C | -8.18 °C | 0.28 °C | 0.06 °C | -2.02 °C | 0.19 °C | -4.1 °C | -0.09 °C | -1.59 °C | -3.54 °C |
| COc1cc(F)c(F)c(Nc2ccc(I)cc2F)c1NS(=O)(=O)C1(C[C@H](O)CO)CC1 [Refametinib (RDEA119, Bay 86-9766)] | 1.35 °C | -1.27 °C | 0.47 °C | 0.32 °C | 0.61 °C | 0.52 °C | -0.03 °C | 0.23 °C | 0.02 °C | 1.46 °C |
| CC(C)(O)CNc1ncc(-c2ccnc(Nc3ccncc3)n2)c(CC2CC2)n1 [VPS34 inhibitor 1 (Compound 19, PIK-III analogue)] | 0.51 °C | 1.04 °C | 5.05 °C | 0.63 °C | 2.25 °C | 0.87 °C | 0.48 °C | 1.46 °C | 0.29 °C | 4.06 °C |
| Cc1ccc(NC(=O)c2ccc(CN3CC[C@H](N(C)C)C3)c(C(F)(F)F)c2)cc1Nc1nccc(-c2cncnc2)n1 [Bafetinib (INNO-406)] | 0.65 °C | 0.59 °C | 0.73 °C | 0.04 °C | 0.5 °C | 0.66 °C | -0.18 °C | 1.17 °C | 0.46 °C | 0.61 °C |
| CCCCCCCCCC(=O)CC(O)S(=O)(=O)O (stereo not given) [Sodium Houttuyfonate] | 0.56 °C | -0.18 °C | 3.08 °C | 0.69 °C | 0.44 °C | 0.8 °C | -0.35 °C | 0.2 °C | 0.12 °C | 0.07 °C |
| Cn1c2ccccc2c2c3c(c4c5ccccc5n(CCC#N)c4c21)CNC3=O | 2.6 °C | 2.74 °C | 0.09 °C | 1.15 °C | 4.78 °C | 2.78 °C | 3.54 °C | 1.96 °C | 0.8 °C | 3.9 °C |
| Cc1nc(Nc2ncc(C(=O)Nc3c(C)cccc3Cl)s2)cc(N2CCN(CCO)CC2)n1 [Dasatinib] | 1.38 °C | 0.59 °C | 4.47 °C | 0.61 °C | 0.27 °C | 1.22 °C | 5.93 °C | 0.6 °C | 0.66 °C | 0.79 °C |
| Cc1nc(Nc2cnn(C3CCNCC3)c2)nc2c1N(C)C(=O)c1cc3ccccc3cc1N2C | 0.36 °C | 0.48 °C | -0.09 °C | 0.39 °C | -0.18 °C | 0.66 °C | -1.52 °C | 0.62 °C | 0.18 °C | 0.38 °C |
| CC(C)(C)NC(=O)c1cncn1C1CCN(c2ccc(-c3nnc(C(F)(F)F)o3)cn2)CC1 | 0.22 °C | 0.89 °C | 0.11 °C | -0.25 °C | 0.2 °C | 0.13 °C | -0.63 °C | 0.3 °C | 0.06 °C | 0.97 °C |
| OC1CCC(Nc2ncc3nc(Nc4c(F)cc(F)cc4F)n([C@H]4CCOC4)c3n2)CC1 (stereo not given in full) [Tanzisertib(CC-930)] | 0.32 °C | 0.43 °C | 0.32 °C | 0.7 °C | 0.73 °C | 0.08 °C | 0.06 °C | 0.2 °C | 0.08 °C | 2.88 °C |
| O=C1NC(=O)/C(=C/c2ccc3c(c2)OC(F)(F)O3)S1 | 0.72 °C | 0.45 °C | 0.16 °C | 0.44 °C | 0.39 °C | 1.11 °C | 0.17 °C | 0.77 °C | 0.53 °C | 0.79 °C |
| Cc1cn(-c2cc(NC(=O)c3ccc(C)c(Nc4nccc(-c5cnccn5)n4)c3)cc(C(F)(F)F)c2)cn1 [Radotinib] | 0.24 °C | 1.63 °C | 2.41 °C | 0.87 °C | 0.52 °C | 0.96 °C | -0.12 °C | 0.73 °C | 0.16 °C | 0.51 °C |
| Cn1cc(-c2ccc(F)c(C(F)(F)F)c2)nc1C1CCN(c2ncnc3[nH]ncc23)CC1 | 0.43 °C | 0.52 °C | 0.51 °C | 0.16 °C | 1.8 °C | 0.54 °C | 0.71 °C | 0.47 °C | -0.2 °C | 0.39 °C |
| CC1(C)C=Cc2c(ccc3c2OC[C@@H](c2ccc(O)cc2O)C3)O1 [Glabridin] | 0.95 °C | 3.18 °C | 2.07 °C | 0.08 °C | 1.32 °C | 1.14 °C | 2.12 °C | 1.81 °C | 1.35 °C | 4.83 °C |
| COc1cc2ncnc(Nc3ccc(F)c(Cl)c3)c2cc1NC(=O)/C=C/CN1CCCCC1 | 1.07 °C | 1.4 °C | 1.7 °C | 0.04 °C | 0.18 °C | 1.27 °C | -0.71 °C | 0.7 °C | 0.66 °C | 0.74 °C |
| COC(=O)Nc1ccc(-c2nc(N3CCOCC3)c3cnn(C4CCN(C(=O)OC)CC4)c3n2)cc1 | 0.48 °C | 0.7 °C | 1.9 °C | 0.44 °C | 0.21 °C | 0.37 °C | -0.17 °C | 0.23 °C | -0.05 °C | 0.25 °C |
| Nc1[nH]nc2nnc(-c3c(-c4ccccc4)nn4ccccc34)cc12 | 0.52 °C | 0.34 °C | 0.36 °C | 0.24 °C | 1.87 °C | 0.45 °C | -0.05 °C | 0.56 °C | 0.19 °C | 0.56 °C |
